Screening data as filed in PubChem.
A selection: hits, their analogues and other compounds. The true share with any hit is near 27%.
CYP2C19 inh = blocks human cytochrome P450 2C19. P33261. CYP2C19 Supersomes, luciferin-H EGE luminescence, 30 min. inhibition, % at 5 µM. 21% of 96,000 active. AID 778;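 active means CYP2C19 inhibition above a set limit at 5 µM in the primary screen, cut at about 50% in these data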
CYP2C9 inhib = human CYP2C9 inhibition. AID 777. 20% of 96,000 active. CYP2C9 Supersomes, luciferin-H conversion, luminescence. P11712. inhibition, % at 5 µM;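 active means blocking of liver enzyme CYP2C9 beyond about 50% at 5 µM, limit read from the data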
Target sequence (P11712 whole entry, looked up): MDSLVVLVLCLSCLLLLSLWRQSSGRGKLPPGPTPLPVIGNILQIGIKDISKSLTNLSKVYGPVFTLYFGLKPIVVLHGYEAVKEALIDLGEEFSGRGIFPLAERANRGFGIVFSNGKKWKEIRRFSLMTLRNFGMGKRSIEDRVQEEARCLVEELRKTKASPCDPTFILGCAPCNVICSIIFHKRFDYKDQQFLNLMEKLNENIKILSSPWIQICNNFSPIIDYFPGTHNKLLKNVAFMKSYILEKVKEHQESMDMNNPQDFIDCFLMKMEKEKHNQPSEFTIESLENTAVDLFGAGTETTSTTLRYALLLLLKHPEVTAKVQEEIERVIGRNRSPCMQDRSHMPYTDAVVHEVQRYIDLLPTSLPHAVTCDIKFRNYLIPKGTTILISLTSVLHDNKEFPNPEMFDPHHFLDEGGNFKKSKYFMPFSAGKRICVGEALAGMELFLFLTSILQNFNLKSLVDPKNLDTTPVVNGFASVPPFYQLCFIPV
Cav32 inh = human Cav3.2 channel inhibition, primary screen; Cav3.2-expressing cells, Fluo-4 calcium fluorescence FDSS; active compounds read low; B-score at 10 µM; O95180; 4% of 100,000 active;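 active means single-dose well whose peak fluorescence ratio is a statistical outlier from its plate by either plate-standardised score or position-corrected B-score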
CYP2C9 activ = activators of human CYP2C9. AID 1024. activation factor at 5 µM. P11712. recombinant CYP2C9, luciferin-H conversion, luminescence; active compounds read high; factor 1 = untreated enzyme, 0 = blocked. 1.4% of 96,000 active;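 active means activation factor of 2 or more for CYP2C9 at a 5 µM dose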
CYP2C19 act = cytochrome P450 2C19 (human) activation; recombinant CYP2C19, luciferin-H EGE luminescence; active compounds read high; 0 = fully inhibited enzyme, 1 = untreated enzyme; P33261; activation factor at 5 µM; AID 1025; 96,000 tested, under 10 active;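 active means activation factor of at least 2 at 5 µM in the primary screen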
Numbers stand for hits; – = inactive; · = no result given.

SMILES	CYP2C19 inh	CYP2C9 inhib	Cav32 inh	CYP2C9 activ	CYP2C19 act
CCOC(=O)c1ccc(S(=O)(=O)N2CCC(C(=O)OCC)CC2)cc1	–	–	–	–	–
CC(C)C(C)(C#N)NC(=O)CSc1nnc(-c2ccncc2)n1Cc1ccccc1 (stereo unspecified)	80	52	–	–	–
CCC(=O)N/C(=N\OCc1ccc(F)cc1)c1nonc1NC(=O)CC	65	–	–	–	–
CC(=O)Oc1ccc(C(=O)Nn2cnnc2)cc1	·	·	–	·	·
CC(=O)n1c(Cl)c(NC(=O)CCl)c2ccccc21	–	–	–	–	–
CC1Cc2cc(C3(O)C(=O)c4ccccc4C3=O)ccc2N1 (stereo unspecified)	60	–	–	2.4	–
C#CCN(C)CC/C=C1\c2ccccc2CSc2ccccc21	·	·	–	·	·
CCC/C=C1/CCCOC(C(=O)NCc2ccccc2)(C(F)(F)F)C1 (stereo unspecified)	·	·	–	·	·
COc1ccc2[nH]c(=O)c(CNc3cccc(C)c3)cc2c1	82	–	–	–	–
O=C(CN1CCCCC1)N1CCCc2ccccc21	–	–	–	–	–
Cc1ccc(C(=O)CCNc2ccc(F)c(Cl)c2)o1	66	–	–	–	–
O=C1CC(c2ccccc2)Cc2nc(N3CCc4ccccc4C3)ncc21 (stereo unspecified)	–	63.8	-6.21	–	–
CCOC(=O)c1cnn(-c2ccccc2)c1-n1cccc1C(=O)C(=O)Nc1ccccc1C(F)(F)F	53.9	65.4	–	–	–
CN(Cc1ccccc1)c1nc2c(c(=O)[nH]c(=O)n2C)n1Cc1ccccc1	–	–	–	–	–
CCOCCCNC(=O)C(NC(=O)c1cnccn1)c1ccc(OC)cc1 (stereo unspecified)	–	–	–	–	–
CCCc1nnc(NC(=O)CN2C(=O)c3ccccc3C2=O)s1	–	–	–	–	–
Cc1nc(N2CCC(C)CC2)c2oc3ccccc3c2n1	67	70	–	–	–
Cc1ccc2nc(NC(=O)Cc3cccs3)sc2c1	–	–	-3.57	–	–
COc1ccc(C)cc1-n1nnnc1SCC(=O)N1CCC(C(=O)Nc2nccs2)CC1	–	–	–	–	–
COc1ccccc1C(c1nnnn1Cc1ccccc1)N1CCN(c2nc3ccccc3s2)CC1 (stereo unspecified)	–	56	-4.2	–	–
CCC1Oc2ccc(C)cc2N(CC(=O)N(Cc2ccncc2)Cc2ccco2)C1=O (stereo unspecified)	·	·	–	·	·
Nc1cc(=O)[nH]c(SCC(=O)N2CCCc3ccccc32)n1	·	·	–	·	·
CCOc1cccc(NC(=O)C2CC(=O)N(C)C(=Nc3ccccc3)S2)c1 (stereo unspecified)	–	73.7	-4.48	–	–
CC(C)=CC(=O)OCC(=O)Nc1ccc(F)cc1Cl	63	–	–	–	–
CCOCCCN1CC(C(=O)NCCc2ccc(C)cc2)CC1=O (stereo unspecified)	–	–	–	–	–
SMILES	CYP2C19 inh	CYP2C9 inhib	Cav32 inh	CYP2C9 activ	CYP2C19 act
CCCCNC(=O)c1ccc(NS(=O)(=O)c2ccccc2)cc1	–	93	–	–	–
CC1(C)NC(=O)N(CC(O)CN(Cc2ccccc2)Cc2ccccc2)C1=O (stereo unspecified)	85	–	–	–	–
O=C(CSc1nnc(-c2cccnc2)n1Cc1ccco1)NCc1ccc2c(c1)OCO2	–	–	–	–	–
COC(=O)c1cn(NC(=O)c2ccc(F)cc2)c(=O)c2ccccc12	–	–	–	–	–
COc1ccccc1NS(=O)(=O)c1cc(C(=O)NCCN2CCOCC2)ccc1Cl	–	–	–	–	–
O=C(Nc1nc(-c2ccc(Cl)cc2)cs1)c1cccnc1	61	–	–	–	–
COc1ccc(-c2nnc(SCc3ncc(-c4ccccc4)o3)o2)cc1	86.7	–	–	–	–
COc1ncccc1-c1nnn(-c2ccc(Cl)nc2)n1	·	·	–	·	·
CC(C)Cn1c(Br)nc2c1c(=O)n(CCC#N)c(=O)n2C	–	–	·	–	–
Cc1ccc(-c2nnc(N(C)C(=O)c3ccncc3)s2)cn1	–	85.0	–	–	–
CCOC(=O)c1cnc2ccc(OC)cc2c1Nc1ccc2c(c1)OCCO2	–	96.4	–	–	–
CC(C)(C)SCCNC(=O)c1ccccc1	62	–	·	–	–
Cc1ccc2c(c1)cc(CN(Cc1ccc3c(c1)OCO3)C(=O)c1ccccc1)c1nnnn12	–	–	–	–	–
Cc1ccc(NC(=O)C(Cc2ccccc2)NC(=O)c2ccco2)cc1 (stereo unspecified)	–	–	–	–	–
Cc1nn(Cc2ccc(Cl)cc2)c(C)c1NC(=O)c1cc(-c2ccco2)on1	–	–	·	–	–
CC(C)(C)c1nnc(NC(=O)NS(=O)(=O)c2ccccc2)s1	–	–	–	–	–
Cn1c(=O)c2c(nc(CN3CCN(c4ccccc4)CC3)n2CCc2ccccc2)n(C)c1=O	·	·	-5.7	·	·
CCOC(=O)c1c(C)[nH]c(C(=O)OCC(=O)NC2CCS(=O)(=O)C2)c1C (stereo unspecified)	–	–	–	–	–
c1ccc(NC2=Nc3ccccc3CS2)cc1	–	–	–	–	–
COc1ccc(NC(=O)CCC(=O)Nc2nnc(C(F)(F)F)s2)c(OC)c1	–	65	–	–	–
O=S(=O)(Nc1ncccn1)c1ccc(Nc2ncnc3ccccc23)cc1	–	–	–	–	–
O=C(COc1ccc2ccccc2c1)NCCn1ccc2ccccc21	–	–	–	–	–
Cc1ccc(N2CC(C(=O)N3CCCc4ccccc43)CC2=O)cc1 (stereo unspecified)	68.2	96.3	–	–	–
COc1cccc(C(=O)Nc2ncc3c(n2)CC(c2ccc(OC)cc2OC)CC3=O)c1 (stereo unspecified)	79.7	89.1	–	–	–
COc1cccc(C2=NOC(C(=O)Nc3ccc(C(C)=O)cc3)C2)c1 (stereo unspecified)	–	–	–	–	–
SMILES	CYP2C19 inh	CYP2C9 inhib	Cav32 inh	CYP2C9 activ	CYP2C19 act
Cc1nn(C)cc1CN(C)C(=O)c1sc2cccc(Cl)c2c1Cl	97	–	–	2	–
COCCN1C(=O)c2oc3ccccc3c(=O)c2C1c1cccc(O)c1 (stereo unspecified)	55	–	–	–	–
Cc1ccccc1C(=O)c1ccc2c(c1)n(C)c(=O)n2C	76	74	–	–	–
CCCCc1ccc(/C=C2\C(=O)c3ccccc3C(O)=C2C(=O)OCC)cc1	67	90	–	–	–
CCOC(=O)Cc1cn2c(=O)cc(CSCC(=O)Nc3ccc(C)c(C)c3)nc2s1	–	74	–	–	–
C=CCn1c(Cc2c[nH]c3ccccc23)n[nH]c1=S	62	–	–	–	–
CCOC(=O)c1c(C)oc2cc(Br)c(OC(C)C(=O)OCC)cc12 (stereo unspecified)	94	91	–	–	–
O=C(CCSc1nnc2ccc3ccccc3n12)Nc1ccc(F)cc1	–	–	–	2.1	–
